Reference: PubChem BioAssay (NCI)
This is part of a sample that, as a whole, favours compounds with a hit. Of some 79,000 tested, about 15% had one in any assay. Values without a mark were called inactive. Active and inactive are the calls of the source. No stated cut-off is given here; in the data, active means growth inhibition above about 70%; inactive means the rest. Where a SMILES comes first, the peptide text is derived from it. The star is where a group is joined. Trt = c1ccc(C(c2ccccc2)(c2ccccc2)*)cc1; Cbz = O=C(OCc1ccccc1)*

Columns and labels:
[1] = NCI Yeast Anticancer Drug Screen. Data for the rad50 strain (AID 155);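 further: 0% = growth of vehicle-only cultures of the same strain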; details: S. cerevisiae rad50 strain growth inhibition, active compounds read high
Outline: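 Yeast carrying a defined DNA repair defect were exposed to test compounds, and growth was compared with vehicle-treated controls to give percent inhibition.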

[2] = NCI Yeast Anticancer Drug Screen. Data for the mec2-1 strain (AID 157); details: S. cerevisiae mec2-1 strain, active compounds read high
Outline: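 Each compound was tested on mec2-1 yeast, a strain altered in DNA damage repair or cell cycle control. Growth inhibition is reported relative to vehicle.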

[3] = NCI Yeast Anticancer Drug Screen. Data for the sgs1 mgt1 strain (AID 161);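 further: 0% = growth of cultures given vehicle only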; details: S. cerevisiae sgs1 mgt1 strain, active compounds read high
Outline: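 Read-out: growth inhibition vs vehicle controls. Cells: mutant yeast strain deficient in DNA damage repair.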

[4] = NCI Yeast Anticancer Drug Screen. Data for the cln2 rad14 strain (AID 165);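 further: 0% = growth equal to vehicle treated cultures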; details: S. cerevisiae cln2 rad14 strain, active compounds read high
Outline: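 Test compounds were added to cln2 rad14 yeast cultures; inhibition of growth was then determined by comparison with vehicle treatment.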

[5] = NCI Yeast Anticancer Drug Screen. Data for the bub3 strain (AID 167); details: S. cerevisiae bub3 mutant strain, active compounds read high
Outline: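 Compounds were applied to a genetically altered yeast strain carrying a cell-cycle control defect. Growth inhibition was scored against vehicle-treated controls.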

[6] = NCI Yeast Anticancer Drug Screen. Data for the mlh1 rad18 strain (AID 175); details: S. cerevisiae mlh1 rad18 strain growth inhibition, active compounds read high
Outline: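 Inhibition values reflect reduced growth of mutant yeast versus vehicle-treated controls following compound exposure; the mutations affect DNA damage repair.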

[7] = at 5.0 µM (retest, dose inferred, filed as 0.5)
[8] = at 50.0 µM (retest, dose inferred, filed as 5.0)

SMILES	growth inhibition [1, 7]	growth inhibition [1, 8]	growth inhibition ([1]; at 50.0 µM)	growth inhibition [2, 7]	growth inhibition [2, 8]	growth inhibition ([2]; at 50.0 µM)	growth inhibition [3, 7]	growth inhibition [3, 8]	growth inhibition ([3]; at 50.0 µM)	growth inhibition [4, 7]	growth inhibition [4, 8]	growth inhibition ([4]; at 50.0 µM)	growth inhibition [5, 7]	growth inhibition [5, 8]	growth inhibition ([5]; at 50.0 µM)	growth inhibition [6, 7]	growth inhibition [6, 8]	growth inhibition ([6]; at 50.0 µM)
CC(C)=CCC/C(C)=C/COc1ccc(/C=C2/C(=O)N(O)[C@@H](C)C(=O)N2O)cc1	51%	97% (active)	80.8% (active)	52%	98% (active)	78.2% (active)	66%	92% (active)	78.9% (active)	54%	89% (active)	70.7% (active)	68%	97% (active)	83.3% (active)	32%	96% (active)	79.2% (active)
CCOC(=O)CCC(NC(=O)C(CSC(c1ccccc1)(c1ccccc1)c1ccccc1)NC(=O)OCc1ccccc1)C(=O)NC(CCC(=O)OCC)C(=O)NC(CCC(=O)OCC)C(=O)NC(CCC(=O)OCC)C(=O)NC(CSC(c1ccccc1)(c1ccccc1)c1ccccc1)C(=O)OC (configuration not stated) (Cbz-C(Trt)E(OEt)E(OEt)E(OEt)E(OEt)C(Trt)-OMe; configuration not given here)	1%	67%	74.2% (active)	-7%	63%	75.8% (active)	-1%	61%	68%	7%	70% (active)	82.3% (active)	-4%	58%	72.2% (active)	2%	73% (active)	75.6% (active)
S=c1sc2c(s1)SCCOCCOCCOCCS2	-4%	3%	29.3%	5%	7%	0.95%	-12%	5%	30.6%	12%	8%	31.1%	4%	36%	22.2%	-15%	-13%	23.4%
C/C(=N\NC(=S)NC(C)(C)C)c1ccccn1	20%	99% (active)	77% (active)	13%	99% (active)	85% (active)	32%	99% (active)	90.5% (active)	31%	99% (active)	89.5% (active)	18%	99% (active)	90.2% (active)	38%	98% (active)	91.2% (active)
CC(=O)Nc1n[n+]([O-])c2cc(C)ccc2[n+]1[O-]	96% (active)	99% (active)	99.2% (active)	96% (active)	99% (active)	99.7% (active)	93% (active)	99% (active)	99.4% (active)	92% (active)	99% (active)	99% (active)	95% (active)	99% (active)	99% (active)	97% (active)	99% (active)	99.4% (active)
O=C(Nc1cc(Cl)ccc1Oc1cc(Cl)c(Cl)cc1S(=O)(=O)O)Nc1cc(Cl)ccc1Oc1cc(Cl)c(Cl)cc1S(=O)(=O)O	-10%	81% (active)	85% (active)	-3%	73% (active)	87.4% (active)	-13%	79% (active)	84.1% (active)	23%	56%	76% (active)	14%	78% (active)	86% (active)	-4%	91% (active)	85.3% (active)
CC(C)(C)c1cc2c3c(c1)Oc1cc(C(C)(C)C)cc4c1C3(O)c1c(cc(C(C)(C)C)cc1O4)O2	19%	99% (active)	89.8% (active)	22%	100% (active)	88.5% (active)	-5%	99% (active)	86.4% (active)	14%	98% (active)	87.3% (active)	12%	98% (active)	84.7% (active)	14%	100% (active)	87.7% (active)
CCCCc1ccc(Nc2nc(N)c3[nH]cnc3n2)cc1	19%	35%	82.1% (active)	25%	26%	84% (active)	18%	31%	36.1%	21%	34%	16.7%	16%	31%	34.7%	22%	40%	91.6% (active)
CC(C)c1c(P(=O)(c2ccccc2)c2ccccc2)n(C)c2ccccc12	36%	99% (active)	83.4% (active)	-34%	98% (active)	89.5% (active)	-30%	89% (active)	77.8% (active)	-4%	98% (active)	85.5% (active)	-25%	99% (active)	84.7% (active)	-27%	96% (active)	79.6% (active)
CCC(N)(CO)CO	7%	67%	3.65%	5%	8%	8.3%	2%	11%	9.7%	5%	12%	71.5% (active)	3%	14%	44.1%	2%	8%	-30.2%
N#Cc1ccc(C(F)(F)F)cc1[N+](=O)[O-]	47%	99% (active)	99% (active)	44%	99% (active)	99.2% (active)	63%	99% (active)	99.4% (active)	20%	99% (active)	98.8% (active)	31%	99% (active)	99.2% (active)	37%	99% (active)	99.2% (active)
O=c1cc(-c2ccccc2)oc(-c2ccccc2)c1	-152%	-105%	82.4% (active)	-55%	-50%	19.4%	-71%	-59%	11%	-68%	-82%	-20.1%	-68%	-56%	20%	-123%	-103%	43.6%
CCOc1c(N=Nc2ccccc2Cl)c(C)nn1C(=S)S	-9%	36%	89.3% (active)	-15%	9%	80.7% (active)	8%	4%	77.3% (active)	-42%	-6%	92.2% (active)	-20%	17%	74% (active)	-23%	40%	96% (active)
Cc1ccc(NC(=O)/C(CC(=O)c2sc(Nc3ccc(Cl)c(Cl)c3)nc2C)=N\Nc2ccc([N+](=O)[O-])cc2[N+](=O)[O-])c(C)c1	1%	97% (active)	97.7% (active)	-4%	96% (active)	98.3% (active)	5%	93% (active)	94.5% (active)	0%	98% (active)	97.1% (active)	-10%	99% (active)	96.8% (active)	5%	96% (active)	96.8% (active)
Cc1cc(C2C(O)C(c3cc(C)on3)C2(C)O)no1 (configuration not stated)	0%	0%	72.2% (active)	-12%	13%	38.5%	3%	5%	62.6%	-2%	-7%	-24.1%	2%	-1%	8.1%	16%	17%	50.2%
CC(C)C(Sc1nc(-c2ccccc2)c(-c2ccccc2)[nH]1)C(=O)NN (configuration not stated)	-7%	91% (active)	90.2% (active)	-36%	96% (active)	33.4%	-3%	94% (active)	91.5% (active)	17%	98% (active)	90% (active)	29%	98% (active)	89% (active)	-11%	96% (active)	89.4% (active)
COC(=O)C1(Cc2ccc3c(c2)CCC3)Cc2ccccc2C1O (configuration not stated)	-3%	99% (active)	76.5% (active)	-40%	99% (active)	84.1% (active)	-44%	99% (active)	86.2% (active)	1%	99% (active)	89.8% (active)	-14%	99% (active)	89.6% (active)	-21%	99% (active)	91% (active)
CCN(CC)c1ccc(/C=C2/C[N+](C)(C)C/C(=C/c3ccc(N(CC)CC)cc3)C2=O)cc1	-17%	95% (active)	79.5% (active)	-19%	91% (active)	78.5% (active)	-13%	97% (active)	79.2% (active)	4%	95% (active)	76.5% (active)	-20%	80% (active)	81.5% (active)	-6%	96% (active)	82.2% (active)
N#CC1=C(N)OC(/C=C/c2ccccc2)=C(C#N)C1c1ccccc1 (configuration not stated)	33%	81% (active)	90.2% (active)	25%	81% (active)	76.3% (active)	30%	91% (active)	93.6% (active)	33%	86% (active)	101% (active)	23%	81% (active)	75% (active)	19%	86% (active)	88.3% (active)
